# Compound activity: PubChem, National Center for Advancing Translational Sciences (NCATS)
# Only some compounds are listed: those with a hit (about 11% of all), similar ones and a draw of the others.
# FLuc inh – inhibitors of firefly (Photinus pyralis) luciferase; Potency, µM (doses to about 115 µM), most hits filed as inhibitors; purified P. pyralis luciferase, luminescence, biochemical; AID 1347043; P08659; hit rate 2.5% among 76,000; further: nearly all actives have a fitted effect of over 65% in size
# Target sequence (P08659 whole entry, looked up): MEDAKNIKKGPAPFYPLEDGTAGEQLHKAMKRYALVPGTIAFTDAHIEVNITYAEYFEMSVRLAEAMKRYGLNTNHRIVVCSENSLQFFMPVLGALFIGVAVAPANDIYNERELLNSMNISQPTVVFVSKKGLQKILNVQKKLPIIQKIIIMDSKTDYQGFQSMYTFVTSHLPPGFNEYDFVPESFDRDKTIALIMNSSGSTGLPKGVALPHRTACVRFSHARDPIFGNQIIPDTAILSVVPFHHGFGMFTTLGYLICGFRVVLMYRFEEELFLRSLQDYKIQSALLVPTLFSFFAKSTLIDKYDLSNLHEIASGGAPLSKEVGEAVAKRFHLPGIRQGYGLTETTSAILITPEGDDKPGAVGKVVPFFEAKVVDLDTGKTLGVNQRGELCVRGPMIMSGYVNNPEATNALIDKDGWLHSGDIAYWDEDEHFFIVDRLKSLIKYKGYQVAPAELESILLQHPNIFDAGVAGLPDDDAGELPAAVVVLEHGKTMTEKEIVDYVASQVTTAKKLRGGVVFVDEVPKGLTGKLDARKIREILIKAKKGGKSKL
#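 Biochemical qHTS: compound (6-point titration) added to 10uM D-luciferin plus 10uM ATP in Tris acetate pH 7.5 buffer with Mg, Tween-20 and BSA, then purified enzyme at 10nM; light output imaged.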
# NIH3T3 tox – NIH 3T3 cell cytotoxicity; NIH 3T3 viability, CellTiter-Glo ATP luminescence, 48-72 h; Potency, µM (series often up to 96.7 µM), for the others: at the highest dose activity change, negative = cytotoxicity, hits mostly inhibitors; hit rate 4.3% among 94,000; further: nearly all actives have a fitted effect of over 55% in size
#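 NIH 3T3 cells at 400 cells/well received 23 nL of compound by pintool and were incubated 48 or 72 h at 37 °C. Viability was read as ATP-coupled CellTiter-Glo luminescence.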
# HEK cytotox – cytotoxic compounds in HEK 293 cells | HEK 293 viability, ATP luminescence (CellTiter-Glo), 48-72 h | Potency, µM (series often up to 115 µM), without a hit: top-dose activity change, negative = cytotoxicity, hits mostly inhibitors | hit rate 6.6% among 94,000 | AID 1345083; further: nearly all actives have a fitted effect of over 60% in size
#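 Pintool-delivered compounds were incubated with HEK 293 cells (250 cells/well) at 37 degree Celsius for 48 or 72 hr. ATP-dependent luminescence (CellTiter-Glo) then reported remaining viable cells.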
# hNpr1 antagonist – blocks ANP-stimulated signaling of human Npr1 receptor. Potency, µM (doses to about 46.3 µM), without a hit: top-dose activity change, negative = inhibition, most hits filed as inhibitors. hit rate 1.6% among 76,000. AID 1347048. P16066. HEK293 hNpr1 GloSensor cGMP, ANP-stimulated luminescence; calls by dose curve; further: nearly all actives have a fitted effect of over 60% in size
#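 HEK293 cells stably expressing human Npr1 and cGMP GloSensor pGS-40F, loaded 2 h with 2% GloSensor reagent, given compound 30 min at room temperature. Luminescence read before and 20 min after 0.1 nM hNppA.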
# Starred values were filed as active, the others as inactive; i = inactive; ? = inconclusive; · = no result shown; [ ] = another dose, or the depositor's remark. Unless noted, the call rests on the fitted dose curve; in most records, active means well fitted curve in the direction sought with a large enough effect; inconclusive means small, poorly fitted or top-dose-only effect, or another doubt; inactive means no such curve, though single readings can be large; an effect the other way counts as inactive or inconclusive. On the % scale 0 is the no-effect control and ±100 the full control effect; potency means the concentration at half of the fitted maximal effect.
SMILES,FLuc inh,NIH3T3 tox,HEK cytotox,hNpr1 antagonist
CCOC(=O)[C@@H]1[C@@H](O)C(=O)N(Cc2ccccc2)C12CCN(C(=O)C1CC1)CC2,·,?,2%,·
O=C(Cc1cccc(C(F)(F)F)c1)N1CCCc2ncc(C(=O)N3CCCC[C@@H]3c3ccccc3)cc21,i,?,79µM*,?
CCn1ccnc1CN1CCCC(CO)(Cc2cccc(Cl)c2)C1 (centres undefined),i,?,?,-16%
O=C(Nc1ccc(F)cc1F)[C@H]1CN(Cc2ccccc2)C[C@H]1C(=O)O,·,-24%,-5%,·
COc1ccc(CNC(=O)c2cc3c(N4CCCC4)nc(C)cn3n2)c(OC)c1,i,-30%,-21%,-2%
Cc1ccccc1CN1Cc2nc(-c3ccsc3)ccc2OCC1=O,i,?,89µM*,-18%[70.6 µM]
COc1ccc(F)cc1-c1cccc(C(=O)NCCN[S+](=O)([O-])CCC(F)(F)F)c1,·,?,79µM*,·
CC(C)c1ccc(-n2cc(CN3CCN(C(=O)N(C)C)CC3)cn2)cc1,28µM*,-26%,?,-30%
CNC(=O)c1cc(C2CC2)nc2c1c(C1CCCN1C(=O)c1cccc(OC)c1)nn2C (centres undefined),·,i,3%,·
O=C(Nc1ccc(Cl)cc1)N1Cc2[nH]cnc2C[C@H]1c1nc(-c2ccc3ccccc3c2)no1,32µM*,?,?,-2%
Cc1nnc2ccc(N3CCCN(C(=O)Cc4ccc(F)cc4)CC3)nn12,·,-14%,i,·
Cc1nn(-c2ccc(C(F)(F)F)cc2)c(C)c1[C@@H]1C=C[C@@H](NC(=O)COc2ccccc2)C1,i,?,?,-24%
CC(=O)NCCC1CCN(C(=O)Nc2ccc(C)c(F)c2)CC1,5µM*,i,3%,-28%
O=S(=O)(c1ccc(C(F)(F)F)cc1)N1CCC(C2CCNC2)CC1 (centres undefined),i,?,79µM*,0%
O=C(NC1CCN(Cc2cccc(-c3ccc(F)c(F)c3)c2)CC1)c1ccc(C(F)(F)F)cc1,·,-31%,-17%,·
O=C(NCc1cccnc1)c1ccc2nnc(-c3ccc(OC(F)(F)F)cc3)n2c1,·,-15%,-3%,·
COc1cccc(C(=O)N2CCOc3ccc(CN4CCc5ccccc5C4)cc3C2)c1,i,?,45µM*,-4%
CC1(CNc2ccccc2)COc2ccc(C(=O)NCCc3ccccn3)cc2N1 (centres undefined),i,?,100µM*,-2%[70.6 µM]
CCN1CCC2(CCC1=O)CN(Cc1ccc(C)c3ccccc13)CCN2C (centres undefined),i,-11%,79µM*,5%
Cc1cc(C)cc(-c2ccc(CN3CCCC3C(=O)Nc3ccccc3F)cc2)c1 (centres undefined),·,-37%,?,·
COCCN1CC2(CCOC2)N(C2CCN(C(=O)Cc3ccccc3F)CC2)C1=O (centres undefined),·,-27%,5%,·
CCc1nc2c(c(-c3ccc(Cl)cc3)n1)CCN(Cc1cccc3ccccc13)CC2,i,-23%,45µM*,0%
O=C(Nc1ccc2c(c1)OCCO2)C1CCN(C(=O)N2CC3CC(C2)[C@H]2CCCC(=O)N2C3)CC1 (some centres undefined),20µM*,4%,5%,3%
CCc1[nH]c2ccc(CNC(=O)c3coc(CN4CCOCC4)c3)cc2c1C,32µM*,-13%,-26%,2%
O=C(Nc1ccc(Cl)cc1)N1CCCC(c2nn(-c3ccccn3)c(=O)[nH]2)C1 (centres undefined),·,35µM*,40µM*,·
SMILES,FLuc inh,NIH3T3 tox,HEK cytotox,hNpr1 antagonist
CC(C)NC(=O)C1CCCCN1Cc1ccc(-c2ccsc2)cc1 (centres undefined),·,?,50µM*,·
Cc1cn2nc(C(=O)NCCCc3ccccc3)cc2c(=O)[nH]1,14µM*,-25%,-24%,15%
COCCNc1ncc(-c2ccc(SC)cc2)c2c1OCC2,?,?,?,3%[70.6 µM]
Cc1ccc([S+](=O)([O-])NC2CCN(c3ccc4nnc(-c5ccccc5)n4n3)CC2)cc1,·,?,40µM*,·
C[S+](=O)([O-])N1CCCC2(C1)C(=NC1CCCC1)NC(=O)N2c1cc(F)cc(F)c1 (centres undefined),i,-20%,-8%,0%
Cc1csc(Nc2ccc3c(n2)CN(C)C(=O)CO3)n1,i,32µM*,18µM*,1%[70.6 µM]
COc1ccc(NC(=O)Cn2c(N3CCCCC3)nc(C)c(C)c2=O)cc1Cl,i,?,25µM*,-11%
O=C(NC1CCCCC1)C1CCc2nnc(-c3ccc(F)cc3)n21 (centres undefined),·,-14%[138 µM],-12%[172 µM],·
CN(C)CCNC(=O)C[C@@H]1CCNC[C@@H]1Cc1cc(CN(C)Cc2ccccc2)on1,i,-3%[174 µM],-3%[172 µM],0%[70.6 µM]
CC(C)(C)CC(=O)N[C@H]1CC(C)(C)[C@@H]2C[C@@](C)(O)CC[C@]12CCC(=O)NCCc1c[nH]c2ccccc12,i,?,-11%,-2%
Cn1ncc2c(C(=O)N3CCN(Cc4ccccc4)CC3)cc(-c3ccccc3C(F)(F)F)nc21,·,?,45µM*,·
Nc1cccn2nc(-c3cccnc3)nc12,?,-14%,i,-6%
CN(C)c1ncc2c(n1)C(C)(C(=O)Nc1cccc(F)c1)CCC2 (centres undefined),i,?,?,-14%[70.6 µM]
Cc1ccc(NC(=O)C2(Cc3ccccc3)CCCCC(=O)N2)cc1 (centres undefined),i,?,3%,-11%
O=S(=O)(c1ccc2c(c1)CCC2)N1CCCC1c1nncn1C1CCCC1 (centres undefined),·,-17%,-3%,·
O=C1CC(c2ccccc2)N(C(=O)CCc2ccccc2)CCCCCCN1 (centres undefined),i,?,-22%,-11%
O=C(NC1CCCCC1)c1cnc2c(c1)N([S+](=O)([O-])c1cccnc1)CCC2,i,89µM*,-10%[172 µM],4%[70.6 µM]
COc1ccc(C(=O)N2CC[C@@H]3COCCN(Cc4ccncc4)[C@@H]3C2)c(OC)c1,·,-7%,-19%,·
O=C(c1ccccc1F)N1CCCC(Cc2nncn2CC2CC2)C1 (centres undefined),·,-10%,4%,·
Cc1ccccc1NCc1nc2c(n1Cc1ccccc1)C(=O)N(CCOc1ccccc1)CCN2,i,32µM*,?,-19%
Cc1cc(N2CCC(NCc3noc(C)n3)CC2)nc(-c2ccccc2O)n1,i,?,?,-1%
COc1ccccc1-c1cccc(CN2CCC(N[S+](=O)([O-])c3cccc(C(F)(F)F)c3)CC2)c1,·,13µM*,?,·
CCOC(=O)CNC(=O)N1CCC2(CC1)N(Cc1ccccc1)C(=O)CS2(=O)=O,·,-13%,-3%,·
CC(C)C[C@@H]1N[C@H](C(=O)NCc2ccncc2)Cc2cn(Cc3ccncc3)c3cccc1c23,i,?,50µM*,-2%
